According to PubChem BioAssay (EPA / NIEHS):
Inconclusive results are not listed. Activity calls are given as the source filed them. How the source made its calls, unless noted: active means hit-call score of the fitted dose curve at least 0.9, where 1 is the maximum; inactive means score below 0.9.

Legend:
[1] = molecular target: human Vitamin D Receptor (VDR), VDR (gene 7421) (UniProt P11473); test: ATG_VDR_TRANS: Attagene TRANS-FACTORIAL HepG2 Assay for human Vitamin D Receptor (VDR) (AID 2283022; active means hit-call score of the fitted dose curve at least 0.9, where 1 is the maximum)
Sequence of human Vitamin D Receptor (VDR), VDR (gene 7421) (P11473 whole entry, looked up, the tested form may be a part): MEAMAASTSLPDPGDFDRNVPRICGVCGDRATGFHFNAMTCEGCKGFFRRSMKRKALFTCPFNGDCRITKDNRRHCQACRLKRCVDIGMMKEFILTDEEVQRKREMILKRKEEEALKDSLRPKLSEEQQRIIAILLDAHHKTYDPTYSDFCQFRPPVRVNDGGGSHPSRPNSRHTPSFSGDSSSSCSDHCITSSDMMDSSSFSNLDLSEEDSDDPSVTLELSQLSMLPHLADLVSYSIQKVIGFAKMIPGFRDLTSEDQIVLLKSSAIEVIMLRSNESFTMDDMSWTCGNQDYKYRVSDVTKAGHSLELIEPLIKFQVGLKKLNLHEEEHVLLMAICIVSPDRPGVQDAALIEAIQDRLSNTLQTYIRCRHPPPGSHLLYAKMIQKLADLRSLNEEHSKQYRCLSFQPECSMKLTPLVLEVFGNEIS
Method in brief: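 RT-PCR/capillary electrophoresis read-out of reporter mRNA induction in transiently transfected HepG2; 24 h dosing; chimeric NR-Gal4 (TRANS format); gain-of-signal fit against DMSO baseline.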

[2] = read-out: E-selectin (Homo sapiens) (UniProt P16581); test: BSK_3C_Eselectin: BioMAP Diversity Plus: 3C Assay for Eselectin Biomarker Activity (AID 2283015); details: primary human endothelial cells (HUVEC); actives raise or lower the signal
Method in brief: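 HUVEC, 3C stimulation; compound exposure 24 h; E-selectin by ELISA; gain- or loss-of-signal fitted bidirectionally vs DMSO baseline.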

[3] = read-out: Monocyte Chemoattractant Protein-1 (MCP1), CCL2 (gene 6347); test: BSK_3C_MCP1: BioMAP Diversity Plus: 3C Assay for Monocyte Chemoattractant Protein-1 (MCP1) Biomarker Activity (AID 2283017); details: primary human endothelial cells (HUVEC); actives raise or lower the signal
Method in brief: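 HUVEC, 3C system; 24 h chemical exposure; MCP-1 by ELISA; bidirectional curve fit vs DMSO baseline.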

[4] = read-out: Human Leukocyte Antigen - DR isotype (HLADR), HLA-DRA (gene 3122); test: BSK_3C_HLADR: BioMAP Diversity Plus: 3C Assay for Human Leukocyte Antigen - DR isotype (HLADR) Biomarker Activity (AID 2283019); details: primary human endothelial cells (HUVEC); actives raise or lower the signal
Method in brief: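 HUVEC, 3C stimulation, 24 h post-dose; HLA-DR by ELISA; bidirectional curve fit vs DMSO baseline; gain or loss of signal scored.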

[5] = read-out: Interleukin-8 (IL8), CXCL8 (gene 3576); test: BSK_3C_IL8: BioMAP Diversity Plus: 3C Assay for Interleukin-8 (IL8) Biomarker Activity (AID 2283020); details: primary human endothelial cells (HUVEC); actives raise or lower the signal
Method in brief: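 IL-8 was measured by ELISA in HUVEC cultures 24 h after chemical dosing, with gain or loss of signal fitted relative to DMSO. Parallel SRB total-protein staining tracked overt cytotoxicity.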

[6] = read-out: Monokine induced gamma interferon (MIG), CXCL9 (gene 4283); test: BSK_3C_MIG: BioMAP Diversity Plus: 3C Assay for Monokine induced gamma interferon (MIG) Biomarker Activity (AID 2283021); details: primary human endothelial cells (HUVEC); actives raise or lower the signal;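 on AC50: MIG protein level measured by immunoassay in the treated endothelial cultures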
Method in brief: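 ELISA measurement of MIG in human umbilical vein endothelial cells 24 h after treatment. Cytotoxicity tracked by SRB staining in parallel cultures; gain or loss of signal fitted relative to DMSO.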

[7] = BSK_3C_SRB: Viability Assessment in the BioMAP Diversity Plus: 3C Assay (AID 2283023); details: primary human endothelial cells (HUVEC);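 further: fitted both ways against DMSO so a hit may be signal rise or drop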
Method in brief: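 HUVEC, 24 h post-dose; 10% TCA fix, 0.1% SRB stain, A560 nm. Bidirectional curve fit vs DMSO negative control.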

[8] = read-out: Matrix Metallopeptidase 1 (MMP1), MMP1 (gene 4312); test: BSK_BE3C_MMP1: BioMAP Diversity Plus: BE3C Assay for Matrix Metallopeptidase 1 (MMP1) Biomarker Activity (AID 2283024); details: primary human bronchial epithelial cells; actives raise or lower the signal
Method in brief: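 ELISA measurement of MMP-1 after 24 h compound exposure of primary human bronchial epithelial cells. Changes in either direction fitted relative to DMSO; parallel SRB staining checked overt cytotoxicity.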

[9] = BSK_3C_Vis: BioMAP Diversity Plus: 3C Assay for Morphology Visualization (AID 2283025); details: primary human endothelial cells (HUVEC);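 further: fitted both ways so gain or loss versus DMSO counts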;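 on AC50: light microscopy image of cell morphology used as background control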
Method in brief: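 Light-microscopy visualization of HUVEC cultures at 24 h post-treatment, with DMSO as baseline for bidirectional fitting.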

[10] = read-out: Pselectin, SELP (gene 6403); test: BSK_4H_Pselectin: BioMAP Diversity Plus: 4H Assay for Pselectin Biomarker Activity (AID 2283026); details: primary human endothelial cells (HUVEC); actives raise or lower the signal
Method in brief: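 ELISA of surface P-selectin on HUVEC, 24 h after dosing, with parallel SRB staining (0.1% after 10% TCA fixation, 560 nm) for overt cytotoxicity. Activity fitted in both directions relative to DMSO.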

[11] = BSK_4H_SRB: Viability Assessment in the BioMAP Diversity Plus: 4H Assay (AID 2283027); details: primary human endothelial cells (HUVEC);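 further: cells exposed to compound for 24 h before staining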;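 on AC50: curves fitted both ways versus DMSO so AC50 may be loss or gain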
Method in brief: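 Cytotoxicity read-out in primary human endothelial cells: after 24 h compound exposure, cells were TCA-fixed (10%), stained with 0.1% SRB and absorbance taken at 560 nm. Values fitted in both directions relative to DMSO.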

[12] = BSK_BE3C_SRB: Viability Assessment in the BioMAP Diversity Plus: BE3C Assay (AID 2283028); details: primary human bronchial epithelial cells;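 on AC50: fitted both ways so AC50 may mark signal gain or loss versus DMSO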
Method in brief: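 Primary human bronchial epithelium; chemical dosing, 24 h; 10% TCA fix, 0.1% SRB stain, A560; bidirectional fit vs DMSO baseline.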

[13] = read-out: Vascular endothelial growth factor receptor 2 (Homo sapiens) (UniProt P35968); test: BSK_4H_VEGFRII: BioMAP Diversity Plus: 4H Assay for Vascular endothelial growth factor receptor 2 (VEGFR2) Biomarker Activity (AID 2283031); details: primary human endothelial cells (HUVEC); actives raise or lower the signal;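 on AC50: cell-surface VEGFR2 protein level quantified by ELISA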
Method in brief: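 HUVEC (human primary), 4H system; 24 h post-dose; VEGFRII by ELISA; bidirectional curve fit vs DMSO baseline; gain or loss of signal scored.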

[14] = read-out: Human Leukocyte Antigen - DR isotype (HLADR), HLA-DRA (gene 3122); test: BSK_BE3C_HLADR: BioMAP Diversity Plus: BE3C Assay for Human Leukocyte Antigen - DR isotype (HLADR) Biomarker Activity (AID 2283032); details: primary human bronchial epithelial cells; actives raise or lower the signal
Method in brief: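 Cell-surface HLA-DR ELISA readout at 24 h after dosing in the BE3C primary human lung bronchial epithelial system; gain or loss of signal against DMSO, with parallel sulforhodamine B staining of total protein for overt cytotoxicity.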

[15] = read-out: Thrombomodulin, THBD (gene 7056); test: BSK_3C_Thrombomodulin: BioMAP Diversity Plus: 3C Assay for Thrombomodulin Biomarker Activity (AID 2283029); details: primary human endothelial cells (HUVEC); actives raise or lower the signal
Method in brief: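 ELISA measurement of thrombomodulin on HUVEC surface 24 h after chemical dosing; activity fitted in both directions relative to DMSO vehicle.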

[16] = read-out: Urokinase-type plasminogen activator receptor (uPAR), PLAUR (gene 5329); test: BSK_4H_uPAR: BioMAP Diversity Plus: 4H Assay for Urokinase-type plasminogen activator receptor (uPAR) Biomarker Activity (AID 2283030); details: primary human endothelial cells (HUVEC); actives raise or lower the signal
Method in brief: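 HUVEC, 24 h post-dose; uPAR by ELISA; bidirectional fit vs DMSO baseline.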

[17] = read-out: Vascular cell adhesion molecule 1 (VCAM1), VCAM1 (gene 7412); test: BSK_4H_VCAM1: BioMAP Diversity Plus: 4H Assay for Vascular cell adhesion molecule 1 (VCAM1) Biomarker Activity (AID 2283033); details: primary human endothelial cells (HUVEC); actives raise or lower the signal
Method in brief: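 VCAM-1 ELISA read 24 h after chemical dosing of HUVEC in the BioMAP 4H system, with gain or loss of signal fitted relative to DMSO. Parallel SRB staining (560 nm) checked overt cytotoxicity.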

[18] = read-out: Interferon-gamma inducible Protein 10 (IP10), CXCL10 (gene 3627); test: BSK_BE3C_IP10: BioMAP Diversity Plus: BE3C Assay for Interferon-gamma inducible Protein 10 (IP10) Biomarker Activity (AID 2283034); details: primary human bronchial epithelial cells; actives raise or lower the signal
Method in brief: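 IP-10 quantified by ELISA in human primary bronchial epithelial cell cultures at 24 hours post-dosing. Gain or loss of signal fitted relative to DMSO; parallel SRB staining assessed overt cytotoxicity.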

[19] = read-out: Monocyte Chemoattractant Protein-1 (MCP1), CCL2 (gene 6347); test: BSK_4H_MCP1: BioMAP Diversity Plus: 4H Assay for Monocyte Chemoattractant Protein-1 (MCP1) Biomarker Activity (AID 2283018); details: primary human endothelial cells (HUVEC); actives raise or lower the signal
Method in brief: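 ELISA of MCP-1 (CCL2) 24 h after chemical dosing of HUVEC in the BioMAP 4H system. Gain or loss versus DMSO fitted; parallel SRB staining (560 nm) tracked overt cytotoxicity.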

Measured: AC50

Sequence of E-selectin (Homo sapiens) (P16581 whole entry, looked up): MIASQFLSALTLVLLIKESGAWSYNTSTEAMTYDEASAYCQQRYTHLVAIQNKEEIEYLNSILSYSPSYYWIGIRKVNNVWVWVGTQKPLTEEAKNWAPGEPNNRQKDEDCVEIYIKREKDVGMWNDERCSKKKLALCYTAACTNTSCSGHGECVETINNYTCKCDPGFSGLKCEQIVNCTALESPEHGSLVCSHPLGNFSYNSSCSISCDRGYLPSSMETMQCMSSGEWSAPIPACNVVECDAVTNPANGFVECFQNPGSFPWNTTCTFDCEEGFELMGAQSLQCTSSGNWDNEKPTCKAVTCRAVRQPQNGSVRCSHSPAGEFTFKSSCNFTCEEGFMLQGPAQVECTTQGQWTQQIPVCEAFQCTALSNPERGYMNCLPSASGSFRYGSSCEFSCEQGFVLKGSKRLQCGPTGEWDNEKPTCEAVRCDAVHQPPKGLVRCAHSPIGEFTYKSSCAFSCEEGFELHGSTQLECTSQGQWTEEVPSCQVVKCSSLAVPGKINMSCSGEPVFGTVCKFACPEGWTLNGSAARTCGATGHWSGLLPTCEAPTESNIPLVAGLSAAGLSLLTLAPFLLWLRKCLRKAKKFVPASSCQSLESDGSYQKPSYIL

COc1ccc(OC)c(C=O)c1
inactive: [1]

O=C/C=C/c1ccccc1
inactive: [1]

COP(=S)(OC)Oc1ccc(Sc2ccc(OP(=S)(OC)OC)cc2)cc1
active: [2] 26.5 µM | [3] 27.1 µM | [4] 28.5 µM | [5] 7.51 µM | [7] 20 µM | [9] 13.6 µM | [10] 14.5 µM | [11] 9.79 µM | [14] 8.14 µM
inactive: [6] | [1] | [8] | [12] | [13]

COC[C@H](C)N(C(=O)CCl)c1c(C)csc1C
not listed: [1] | [9] | [18] | [19]
inactive: all other assays above

CCCCCCCCC(=O)NCc1ccc(O)c(OC)c1
active: [4] 20 µM | [11] 20 µM | [18] 20 µM
not listed: [9] | [16] | [17] | [19]
inactive: all other assays above

Nc1ncc([N+](=O)[O-])s1
not listed: [1] | [9] | [16] | [17]
inactive: all other assays above

Oc1ccc(-c2ccccc2)cc1
not listed: [9] | [15] | [16] | [17] | [18] | [19]
inactive: all other assays above

CCOC(=O)/C=C(C)/C=C/C[C@@H](C)CCCC(C)C
inactive: [5] | [1] | [8] | [12]
active: [2] 26.5 µM | [3] 31.2 µM | [4] 28.1 µM | [6] 30.8 µM | [7] 36.4 µM | [10] 25.2 µM | [11] 34.3 µM | [15] 5.42 µM | [13] 33 µM | [14] 20 µM

ClC(Cl)=C(Cl)C(Cl)=C(Cl)Cl
active: [2] 14.5 µM | [3] 31.4 µM | [19] 31.6 µM | [4] 29.8 µM | [5] 32.4 µM | [6] 36.5 µM | [7] 34.4 µM | [8] 20 µM | [10] 33.6 µM | [11] 34.2 µM | [12] 31.2 µM | [13] 31.1 µM | [14] 26.9 µM | [18] 31.5 µM

Oc1cccc2cccnc12
active: [2] 20 µM | [4] 4.97 µM | [8] 2.73 µM | [10] 5.54 µM | [12] 4.3 µM | [14] 3.53 µM | [17] 1.96 µM | [18] 3.88 µM
inactive: [3] | [5] | [6] | [1] | [7] | [9] | [11] | [13]

Clc1nc(Cl)nc(Cl)n1
inactive: [1]

C1CCC(NC2CCCCC2)CC1
inactive: [1]

COC(=O)Cc1ccccc1
not listed: [9] | [17] | [18] | [19]
inactive: all other assays above

Oc1c(I)cc(I)cc1I
active: [2] 11.3 µM | [3] 11.9 µM | [4] 9.5 µM | [5] 11.5 µM | [6] 34.9 µM | [7] 10.3 µM | [8] 6.77 µM | [9] 13 µM | [10] 12.7 µM | [11] 20 µM | [16] 12.7 µM | [13] 12.5 µM | [14] 3.97 µM
inactive: [1] | [12] | [15]

BrCCBr
not listed: [9] | [15] | [16] | [17] | [19]
inactive: all other assays above

CCCCC(CC)CO[N+](=O)[O-] (stereo not given)
inactive: [3] | [5] | [6] | [8] | [12] | [15]
active: [2] 35.8 µM | [19] 20 µM | [4] 35.4 µM | [7] 34.9 µM | [10] 30.6 µM | [11] 36.1 µM | [13] 31.9 µM | [14] 32.6 µM

Nc1ccc(-c2ccc(N)c(Cl)c2)cc1Cl
active: [4] 2.43 µM | [7] 2.21 µM | [9] 13.7 µM | [11] 2.76 µM | [17] 9.55 µM
not listed: [16] | [19]
inactive: all other assays above

COP(=S)(OC)Oc1cc(Cl)c(Cl)cc1Cl
active: [4] 27.4 µM | [8] 20 µM | [10] 20 µM | [11] 20 µM
not listed: [1] | [9] | [16] | [17] | [18] | [19]
inactive: all other assays above

C[C@]12CCC(=O)C[C@@H]1CC[C@@H]1[C@@H]2CC[C@]2(C)[C@@H](O)CC[C@@H]12
active: [2] 18 µM | [3] 26.9 µM | [4] 27.8 µM | [5] 21.5 µM | [7] 20.9 µM
not listed: [15] | [16] | [19]
inactive: all other assays above
